This is one part of the list. A number with no mark means an inactive call.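 The calls were made as follows: active = mean activation above a set limit carried over from the earlier primary screen; inactive = the rest.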

Chain of Caspase-7 (Homo sapiens) (P55210 whole entry D23A/D198A/D206A): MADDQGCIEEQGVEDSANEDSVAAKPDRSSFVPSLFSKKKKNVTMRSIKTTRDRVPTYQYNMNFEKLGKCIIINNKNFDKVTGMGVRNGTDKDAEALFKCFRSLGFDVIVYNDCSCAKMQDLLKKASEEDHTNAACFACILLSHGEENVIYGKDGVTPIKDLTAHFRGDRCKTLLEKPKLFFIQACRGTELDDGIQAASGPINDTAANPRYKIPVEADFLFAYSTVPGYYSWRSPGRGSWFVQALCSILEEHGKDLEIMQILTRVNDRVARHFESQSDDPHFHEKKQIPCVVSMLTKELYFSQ

The test concerns the target Caspase-7 (Homo sapiens) (UniProt P55210). Description: activation of procaspase-7 enzyme – biochemical, absorbance, human, dual procaspase-3/-7 activator project, confirmation (AID 493115).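 Also: 0% = DMSO only and 100% = DMSO with added 5 µM PC-7 enzyme.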 As to conditions: recombinant procaspase-7, Ac-DEVD-pNA absorbance 405 nm; at 8.5 µM; stronger effect = higher value; D23A/D198A/D206A mutant that cannot self-cleave.
With `CC1(C)Cc2c(C#N)c(SCc3nc4ccccc4[nH]3)nc(N3CCOCC3)c2CO1`, the activation is -34.3%.

Take `CNS(=O)(=O)c1cccc(C(=O)NC2CCCc3ccccc32)c1` (stereo not given): the activation was 0.28%.

In the case of `CCN(CC)c1ccc2oc(=O)c(C)nc2c1`, the activation was -21%.

As to `CCCCOC(=O)Cn1c(=O)n(CC(=O)OCCCC)c2cc(C)ccc21`, the activation is 0.05%.

As for `COc1ccc(/C=N/Nc2nc3ccccc3c(=O)[nH]2)cc1`, the activation was 0.2%.

On to `COc1ccc(Nc2ncnc3sc(-c4ccccc4)cc23)c(OC)c1`, for which the activation is -12.6%.

For `COc1ccc(-c2onc3ccc(C(C)=O)cc23)cc1`, the activation is -35.4%.

For `Nc1cccc2c1C(=O)N(Cc1nnc(-c3ccccc3Br)o1)C2=O`, the activation is -35.8%.

As for `CCOC(=O)C1(CCOC)CCN(Cc2cc3ccccc3s2)CC1`, the activation was 2.06%.

Take `CC(=O)Oc1ccc2c(C)c(CC(C)O)c(=O)oc2c1` (stereo not given): the activation was -34%.

Turning to `O=C1OCCN1C(=O)[C@H]1[C@H](c2ccc(F)cc2)C(c2ccccc2)=NN1c1ccc(Br)cc1`, the activation is -35.1%.

For `COc1ccc2sc(-c3ccc(S(C)(=O)=O)cc3)c(C#Cc3cncn3C)c2c1`, the activation is -34.2%.

For the molecule `COc1ccccc1N=Cc1c(O)c2ccccc2oc1=O`, the activation was -13.5%.

With `COc1ccc(Nc2ncc(C(=O)N3CCN(c4ccccc4OC)CC3)c3ccccc23)cc1`, the activation is 2.22%.

For `Fc1ccc(N2N=C(c3cccs3)CC2c2ccco2)c(F)c1` (stereo not given), the activation was -34.9%.
